Bioassay records deposited in PubChem BioAssay by National Center for Advancing Translational Sciences (NCATS).
Shown are actives, neighbours in structure and some others; about 3.3% of the full set was active somewhere.
PI4K2A inh – qHTS for small molecular inhibitors of PI4K2A | Phosphatidylinositol 4-kinase type 2-alpha (Homo sapiens), Q9BTU6 | purified PI4K2A, ADP-Glo luminescence, 1 h; hits give low values | activity change, negative = inhibition, % at 76.9 µM | 0.13% of 420,000 active; in the data active means activity change below about -50%; inconclusive means mostly about -30% to -49%;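 further: -100% = wells without enzyme as full effect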
Target sequence (Q9BTU6 whole entry, looked up): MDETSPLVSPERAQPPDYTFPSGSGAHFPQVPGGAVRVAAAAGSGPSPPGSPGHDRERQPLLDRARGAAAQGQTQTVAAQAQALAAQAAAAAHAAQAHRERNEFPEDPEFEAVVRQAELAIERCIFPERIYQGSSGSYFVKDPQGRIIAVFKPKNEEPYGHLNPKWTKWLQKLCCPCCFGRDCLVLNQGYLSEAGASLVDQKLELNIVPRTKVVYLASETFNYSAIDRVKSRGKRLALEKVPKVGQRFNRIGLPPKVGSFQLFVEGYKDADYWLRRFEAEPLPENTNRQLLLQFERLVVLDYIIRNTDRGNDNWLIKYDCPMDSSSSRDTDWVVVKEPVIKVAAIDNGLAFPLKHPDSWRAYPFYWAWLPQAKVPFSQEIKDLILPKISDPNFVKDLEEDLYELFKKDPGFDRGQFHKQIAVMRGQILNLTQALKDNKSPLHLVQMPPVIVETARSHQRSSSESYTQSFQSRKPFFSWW
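PI4K2A activity was measured by ADP-Glo luminescence: enzyme (4 ug/mL stock) and phosphatidylinositol (1.2 mM stock) in Tris pH 7.5/MgCl2/EGTA/Triton X-100 buffer were reacted with ATP (300 microM stock) for one hour at ambient temperature.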
PI5P4K alpha inh – qHTS for Inhibitors of phosphatidylinositol 5-phosphate 4-kinase (PI5P4K); 1.2% of 330,000 active; max response, %; PI5P4Kalpha enzyme, ADP-Glo luminescence, 60 min; hits give low values; Phosphatidylinositol 5-phosphate 4-kinase type-2 alpha (Homo sapiens), P48426; active means max response of -50% or lower; inconclusive means between -30% and -50%; inactive means -30% or higher; further: value at the top dose of about 77 µM; on the % scale 0 is the no-effect control and ±100 the full control effect
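Single end-point luminescence (ADP-Glo) quantified ADP from PI5P4Kalpha turnover; ATP 5 microM final, 1 h at RT, 0.1% CHAPS and 0.28 mM EGTA in HEPES pH 7.4.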
D3 antag – qHTS of D3 Dopamine Receptor Antagonist: qHTS | D3R cells, DiscoveRx beta-arrestin luminescence, antagonist mode; hits give low values | 2.5% of 360,000 active | max response, negative = inhibition, % | D(3) dopamine receptor (Homo sapiens), P35462; in the data active means max response below about -50%; inconclusive means no clear call, values can overlap the other calls; further: on the % scale 0 is the no-effect control and ±100 the full control effect
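Cells plated overnight at 1500 cells/well, then exposed to library compounds with dopamine controls for 90 minutes at 37 degrees C. DiscoveRx reagent added for 30–60 minutes at room temperature; luminescence read, quantitative HTS format.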
D3 ag – qHTS of D3 Dopamine Receptor Agonist: qHTS | D(3) dopamine receptor (Homo sapiens), P35462 | D3R DiscoveRx beta-arrestin cells, luminescence, 90 min | max activation, % | 0.58% of 410,000 active; in the data active means max activation above about 30%; further: 0% is about no effect
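Cells at 1500/well, incubated overnight, then treated with pinned compounds (dopamine as control) for 90 min at 37 degrees C. DiscoveRx reagent added for 30 - 60 minutes at room temperature; luminescence read.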
LDHA inh – qHTS assay for inhibitors of human lactate dehydrogenase. purified LDHA, NADH/diaphorase-resazurin fluorescence; hits give low values. L-lactate dehydrogenase A chain (Homo sapiens), P00338. activity change, % (values are at about 110 or 230 µM). 0.15% of 480,000 active; in the data active means activity change below about -30%; inconclusive means mostly about -25% to -30%;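 further: plate controls were DMSO wells for no effect and wells without enzyme for full effect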
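Human LDH5 (2 nM) was incubated with 0.06 mM NADH and 0.2 mM pyruvate for 5 min at room temperature in Tris pH 7.4. Remaining NADH was coupled through diaphorase/resazurin, and resorufin fluorescence was read at 0 and 20 min.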
* hit, by the source's call; u = inconclusive; x = not tested or not shown.

SMILES	PI4K2A inh	PI5P4K alpha inh	D3 antag	D3 ag	LDHA inh
CCN(CC)S(=O)(=O)c1ccc(C(=O)Nc2cccc(C)c2)cc1	2	x	-83*	-10	4
C/C(=N\NC(=O)Cc1csc(N2CCOCC2)n1)c1ccccc1	4	12	14	8	0
CC1CCCC(NC(=O)CSc2n[nH]c(=O)n2Cc2ccccc2)C1C (stereo not given)	-3	1	-4	48*	-4
CSc1cccc(NC(=O)c2ccc(NC(=O)N3CCSc4nc(C)cc(C)c43)cc2)c1	x	x	x	x	0
O=C(Nc1ccccc1)c1ccc2nc(-c3ccco3)c(-c3ccco3)nc2c1	-51*	x	-9	-1	29
O=C(CCn1c(=O)oc2ccccc21)NCCCN1CCN(c2ccc(F)cc2)CC1	-2	-1	-52*	1	0
Fc1ccc2c(c1)Sc1ccc(Cl)cc1CC2N1CCN(CCC2OCCO2)CC1 (stereo not given)	14	-5	-93*	-11	-3
CCOc1cccc(OCCOCCN(C)Cc2ccccc2)c1	1	2	-64*	-11	-2
CC(O)(c1cccc(F)c1)c1nc(-c2cccc(F)c2)cs1 (stereo not given)	-2	26	u	-14	-2
CC(NC(=O)Cn1ncc(Cl)c(Cl)c1=O)C12CC3CC(CC(C3)C1)C2 (stereo not given)	4	-64*	-77*	-14	-7
CCN(CC)c1ccc2nc3ccccc3[n+](CC)c2c1	-55*	u	-65*	-24	19
O=[N+]([O-])c1ccc(-c2c[nH]c(=S)[nH]2)cc1	-12	-77*	10	-3	-3
c1ccc(CN2CCN(c3nc(NCc4ccco4)c4ccccc4n3)CC2)cc1	-3	8	-82*	-13	4
CCCc1nc(SCC(=O)c2ccccc2)c2c(=O)n(C)c(=O)n(C)c2n1	1	5	37	31*	-2
Cc1cccc(NC(=O)CN2CCN(CC(=O)c3cc(C)n(CCc4cccs4)c3C)CC2)c1C	x	x	x	x	-1
CCCCNC(=O)C1c2ccccc2OCC(=O)N1Cc1ccccn1 (stereo not given)	7	-7	u	-5	0
OCCN1CCN(Cc2ccc3ccccc3c2)CC1	5	-1	-16	-15	u
OCCC1CN(Cc2nc(-c3ccccc3)cs2)CCN1C1CCCC1 (stereo not given)	-1	0	-6	-17	1
CCCCCNC(=O)C(c1ccncc1)n1c(=O)c(-c2ccco2)nc2ccccc21 (stereo not given)	-16	u	-1	-1	-2
COc1ccccc1/C=C/CN1CCCC(CO)(Cc2cccc(Cl)c2)C1 (stereo not given)	3	26	-59*	-14	-3
CSc1ccccc1C(=O)NCC(c1ccco1)N1CCCCC1 (stereo not given)	-22	-7	7	-9	-4
CCOC(=O)CSC1=C(C#N)C(=O)NC(c2ccc(OC)c(OC)c2)S1 (stereo not given)	-24	-72*	-67*	-1	-6
Cc1cccc(Nc2nc(N)c(C(=O)c3cc(C)ccc3C)s2)c1	x	x	x	x	9
COc1cc(NC(=O)Cc2nc(-c3cccs3)oc2C)cc(OC)c1	x	x	x	x	2
Cc1cc(C)cc(NC(=O)CN2CCC(C(=O)N3CCCC(C)C3)CC2)c1 (stereo not given)	x	x	x	x	-4
SMILES	PI4K2A inh	PI5P4K alpha inh	D3 antag	D3 ag	LDHA inh
O=[N+]([O-])c1ccc(S(=O)(=O)NCC(c2ccco2)N2CCc3ccccc3C2)cc1 (stereo not given)	-6	10	-57*	-4	-7
FC(F)(F)c1ccccc1N/N=C/c1ccc(Cl)cc1Cl	x	x	x	x	9
O=C(Nc1ccc(Nc2ccccc2)cc1)c1ccc(Cl)cc1[N+](=O)[O-]	-1	0	-66*	-15	4
C/C(=C\c1ccccc1)C(=O)NCC(C)C	x	x	x	x	-2
CN1CCCC1CCOC(C)(c1ccccc1)c1ccc(Cl)cc1 (stereo not given)	0	-26	-101*	x	-9
CCN(CC)Cc1cc2ccccc2c2c1COC2	-3	0	u	-6	7
O=c1cc(-c2ccccc2Cl)oc2c(NS(=O)(=O)c3cc(Cl)cc(Cl)c3O)ccc(O)c12	-1	-89*	26	36*	-19
CC(C)Oc1ccc(Br)cc1/C=C/C(=O)O	x	x	x	x	-7
CC(C)(C)c1nc(CN2CCOCC2)cc(CN2CCOCC2)c1O	-5	-6	-70*	-3	2
O=S(=O)(Nc1nc2ccccc2nc1N1CCCCCC1)c1ccc(Cl)cc1	x	x	x	x	-1
COc1ccc2c(c1)CCc1c(C(=O)NC3CCCCC3)noc1-2	3	x	28	35*	5
CCCS(=O)(=O)c1nc(S(=O)(=O)c2ccc(C)cc2)c(N2CCN(CCO)CC2)s1	3	-1	-91*	-6	0
Cc1ccccc1-c1nc(Cc2ccccc2)no1	-6	21	-53*	4	-2
O=c1[nH]c(SCc2ccc(C(F)(F)F)cc2)nc2c1cnn2CCO	x	x	x	x	-3
Cn1c(SCC(=O)NC2CC2)nnc1-c1ccco1	-2	-1	-11	-1	-13
O=C(CCCN1CCN(c2ccccc2)CC1)c1ccc(F)cc1	-4	6	-102*	2	2
Cc1ccc(S(=O)(=O)N2CCOCC2)cc1NC(=O)CNCc1ccc(Cl)cc1Cl	3	0	7	0	-4
Cc1c(CC(=O)N2CCN(C(=O)C3COc4ccccc4O3)CC2)c(=O)oc2cc(O)c(Cl)cc12 (stereo not given)	2	-51*	13	0	3
CCc1ccc(S(=O)(=O)Nc2ccc(N3CCN(C)CC3)cc2)cc1	0	-4	-82*	-9	-6
CCOC(=O)c1cnc(SSc2ncc(C(=O)OCC)c(N)n2)nc1N	-8	-71*	-16	-2	-1
CCc1ccccc1NC(=O)CN(C)C(=O)Cn1ncc(Cl)c(Cl)c1=O	5	-6	-19	-7	-1
c1ccc(OCCNc2nc(NCC3CC3)nc3cc(-c4ccccc4)sc23)cc1	-3	x	9	-4	-4
